Experimental data: PubChem BioAssay (NCATS)
Values joined by “and” are separate entries in the source; they are usually repeats but may differ in a detail not shown here. Identical values can stand only once. A number with no mark means an inactive call. Records with an inconclusive call do not appear. Active and inactive are the calls of the source. Unless noted, calls follow the shape of the dose curve; as a rule, active = well fitted activation curve with a large enough effect; inconclusive = small, poorly fitted or top-dose-only effect; inactive = flat fitted curve, though single readings scatter.

experiment: qHTS Assay for Identification of Small Molecule Agonists for Hypoxia Response Element Signaling Pathway (AID 914; active = well fitted activation curve with a large enough effect in the signal ratio, with a control signal flat, not every such curve was filed as active; the % refers to the signal ratio); settings: ME-180 (cervical carcinoma) HRE-bla reporter, beta-lactamase ratio, CoCl2, 17 h; hits give high values
How it was run: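 In Opti-MEM containing 0.5% dialyzed FBS and 10 mM HEPES, ME-180 HRE-bla cells received a compound titration and EC50 CoCl2. They were incubated 17 hours, then CCF4-loaded 2.5 hours at room temperature before ratio reading.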
Also: % of control where 0% means no effect.

| SMILES | activation |
| --- | --- |
| CCN1C(=O)[C@H]2[C@H]3[C@H](O)[C@H](O)C/C(=N/O[C@@H](C)c4cn([C@H](CO)Cc5ccccc5)nn4)[C@@H]3CC[C@@H]2C1=O | 1.7% |
| C/C(CCN1CCc2nc(-c3ccccc3)c(-c3ccccc3)cc2C1)=N\O[C@@H](C)c1cn([C@H](CO)Cc2ccccc2)nn1 | -1.74% and -5.69% |
| C=CC[C@@H]1C=C[C@@H](O/N=C\C[C@@H]2C=C[C@H](OC(C)=O)[C@H](COC(C)=O)O2)[C@@H](CO)O1 | 4.01% |
| CO[C@H]1COC(=O)C/C=C\[C@H](C)COC(=O)[C@@H](OCc2ccccc2)/C=C\[C@@H]1C | -11.2% |
| C/C(CCN1CCCCc2nc(C)c(C)cc21)=N\OC[C@@H](C)[C@H](OCc1ccccc1)C(C)C | 5.09% |
| CCc1cc2c(nc1CC)CCN(CC/C(C)=N/OC[C@@H](O)[C@@H]1O[C@@H]3OC(C)(C)O[C@@H]3[C@H]1O)C2 | -8.78% |
| COc1ccc(-c2ccc3c(n2)CCCN3C[C@H](O)CN2CCCc3nc(-c4ccc(Br)cc4)ccc32)cc1 | 17.4% and 18.3% |
| CC(C)C(=O)N[C@@H]1CCCN1C(=O)/C=C\c1ccccc1 | 12.7% |
| C#CCCCO/N=C1/C[C@@H](O)[C@@H](O)[C@@H]2[C@@H]3C(=O)N(C4CCCCC4)C(=O)[C@H]3CC[C@H]12 | 7.1% |
| C/C(CCN1CCc2nc(-c3ccccc3)c(-c3ccccc3)cc2C1)=N\O[C@@H](C)CN1CCCc2nc(C)c(C)cc21 | 24.9% |
| CCCNC(=O)OC[C@@H]1O[C@H](CCON=C(C)C)C=C[C@@H]1Oc1ccc(OC)cc1 | -3.17% |
| CC(C)=CCC/C(C)=C/CO/N=C1/[C@H]2O[C@@H]2[C@@H](O)[C@H]2[C@H]1CCn1c(=O)n(Cc3cc4c(cc3Cl)OCO4)c(=O)n12 | 3.23% |

experiment: Confirmation and Secondary Assay for Modulators of Hemoglobin Beta Chain Splicing at IVS2 705 locus (AID 930); settings: HeLa EGFP-705 splicing reporter, GFP fluorescence, 48 h; series mostly up to 46.1 µM; activation: at the top concentration;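 also: HeLa cells stably expressing the EGFP-705 splicing reporter; GFP fluorescence per well restored by corrected splicing of the IVS2-705 intron in EGFP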
How it was run: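 Per-well GFP, captured at 1 x 8 µm resolution with 488 nm excitation, served as the read-out for HeLa EGFP-705 cells incubated 2 days with test compound versus DMSO.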

| SMILES | activation | outcome |
| --- | --- | --- |
| COc1ccc(-c2coc3c(OC)c(OC)cc(O)c3c2=O)cc1 | 4.58% | – |
| COc1ccc(C2COc3c(ccc(O)c3OC)C2)c(OC)c1O (stereo unspecified) | -0.445% | – |
| COc1cc(C2c3cc4c(cc3C(O)[C@H]3COC(=O)C23)OCO4)cc(OC)c1OC (stereo partly specified) | – | inactive |
| COC1=CC(=O)C=C(OC)C1=O | 2.54% | – |
